The values that follow come from ChEMBL document CHEMBL3988442, “University of Dundee, Small-Polar-MMV Screening Library” (2021).

The campaign covered roughly 69,000 compounds. About 30 (0.04%) showed an effect of 50% or more. The full list was thinned out, with strong results kept by preference.

The target of this assay is T1, Histidine--tRNA ligase (Trypanosoma cruzi (strain CL Brener)) (UniProt Q4DA54).
T1 sequence (whole entry): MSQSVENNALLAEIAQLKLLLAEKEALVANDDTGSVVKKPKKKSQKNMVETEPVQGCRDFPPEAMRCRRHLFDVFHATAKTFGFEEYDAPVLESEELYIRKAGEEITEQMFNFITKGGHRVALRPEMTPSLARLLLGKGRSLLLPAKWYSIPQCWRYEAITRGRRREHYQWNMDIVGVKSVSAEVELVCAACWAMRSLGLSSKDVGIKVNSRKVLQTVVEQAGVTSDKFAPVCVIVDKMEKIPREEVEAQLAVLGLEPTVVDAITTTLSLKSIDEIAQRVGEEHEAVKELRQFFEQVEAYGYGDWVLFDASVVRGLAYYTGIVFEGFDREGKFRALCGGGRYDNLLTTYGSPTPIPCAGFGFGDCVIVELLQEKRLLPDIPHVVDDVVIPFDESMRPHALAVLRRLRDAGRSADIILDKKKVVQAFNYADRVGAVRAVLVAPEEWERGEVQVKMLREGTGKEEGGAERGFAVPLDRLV
Briefly: Trypanosoma cruzi histidyl tRNA synthetase (Tc-HisRS). It is filed as functional. Further details: scale not given: direction of the effect not stated beside the values. To be noted: 30 µM.
Take `CC(C)=CCN1C[C@H]2CC[C@@H]1CN(C(=O)c1ccc3c(c1)OCO3)C2`: the Percent Effect was -7.73%. Then `O=C(OCc1ccccc1)N1CC[C@H]2CC(CO)O[C@@H]2C1` (some centres undefined), with -3.09%; and `CC(C)CS(=O)(=O)N1C[C@H]2C[C@H](C(=O)N3CCN(C)CC3)[C@@H](C1)O2`, with 7.78%; and `CNC1CCN(C2CCN(c3ccc(-c4ccco4)cc3)CC2)CC1`, with 35.3%.

For the molecule `O=C(O)[C@]12CCCN(CC3CCOC3)C[C@H]1CN(c1ncccn1)C2` (some centres undefined), the Percent Effect came to -2.21%. With `CC(C)CN1CCS(=O)(=O)[C@@H]2CCN(S(=O)(=O)C3CC3)CC[C@@H]21`, the Percent Effect worked out at 1.07%.

For `CN(C)CCO[C@H]1CN(C(=O)c2ccc(C#N)cc2)[C@@H]2COC[C@H]12`, the Percent Effect was 15.7%.

As to `Nc1nc2c(s1)C(c1c(F)cccc1Cl)CC(=O)N2` (centres undefined), the Percent Effect came out at -3.73%.

For `CCOC(=O)[C@@H]1CN2CCNC[C@@H]2[C@H]1c1ccccc1`, the Percent Effect is 1.12%. In the case of `O=C(c1ccco1)N1CC[C@H]2[C@H]1CC(=O)N2c1cccnc1`, the Percent Effect is 0%. In the case of `CNC(=O)[C@@]12CCC3(CCN(C(=O)COC)CC3)[C@@H]1CN(S(C)(=O)=O)C2`, the Percent Effect came to 3.74%. For `COCCN(C)C(=O)Cn1cccc(OC)c1=O` the value was 3.31%; for `COc1ccc(OC)c(C2CC(=O)Nc3nc(N4CCOCC4)sc32)c1` (centres undefined), 75.8%; for `Cn1cc(CN2CC[C@H]3C[C@H](c4nc(C5CC5)cs4)O[C@@H]3C2)cn1`, 1.67%. In the case of `COCCN1C[C@@H]2CN(C(=O)[C@H]3CCCO3)C[C@@H]2C1=O`, the Percent Effect is 0%. In the case of `Cc1nc(CNC2CCCN(c3cccnn3)C2)no1` (centres undefined), the Percent Effect stood at 6.55%. Consider `CC(C)Cn1cncc1CNC(=O)c1cccc(CC2CCNCC2)c1`, for which the Percent Effect was 1.62%. Then `Cc1cc(=O)n(C)cc1NC(=O)Cc1cccc(F)c1`, with 14.2%; and `O=C(O)c1cncc(Cc2ccccc2F)c1`, with -0.376%; and `Fc1ccc(F)c(CN2CCC(c3cc4ncccc4cn3)CC2)c1`, with 29.2%. As for `Cc1cc(C)nc(N2C[C@H]3OC(=O)N(CCc4cccc(Cl)c4)[C@H]3C2)n1`, the Percent Effect stood at 7.82%. Then `Cc1nc(CO[C@H]2CN(C(=O)c3cccnc3)[C@@H]3COC[C@H]23)cs1`, with -1.03%; and `CNc1nc2c(s1)C(c1c(Cl)cccc1Cl)CC(=O)N2` (centres undefined), with 31.5%; and `CNc1nc2c(s1)C(c1cccc(Cl)c1Cl)CC(=O)N2` (centres undefined), with 34.8%. Then `CC(=O)N1C[C@@H]2CC[C@H](C1)N(S(=O)(=O)c1ccc(F)cc1Cl)C2`, with 3%; and `CCC1=N[C@@]2(CC[C@@H]3CN(Cc4ccc(C)cc4)C[C@@H]32)C(=O)N1C`, with 7.41%. For `Cc1cnc(N2CC[C@@H]3OC(COCC(=O)N(C)C)CC[C@@H]32)nc1` (some centres undefined), the Percent Effect is -0.614%.

As to `Cc1noc(C)c1CN1C(=O)[C@H]2CC[C@@H]1CN(Cc1ccc(Cl)cc1)C2`, the Percent Effect was found to be 3.17%. On to `CCn1ncc(CN2C[C@@H]3CCCN3C[C@@H]2CCSC)c1C`, for which the Percent Effect was 8.99%. For `CCO[C@@H]1CC[C@H]2[C@H]1OCCN2CCOCc1ccccc1`, the Percent Effect was determined as 4.12%. For `Cc1ccc(C(=O)N2CCO[C@H]3[C@@H](OCc4ccccn4)CC[C@@H]32)o1` the value was 5.43%; for `O=C1[C@@H]2CCN(Cc3ccc(F)cc3)C[C@@H]2OCCN1c1cccnc1`, 8.02%; for `Cn1cc(NC(=O)N2CCCC2c2cccnc2)ccc1=O` (centres undefined), 38.6%. With `O=C(NC1CC1)N1C[C@H]2CN(Cc3cccc(F)c3)C(=O)[C@H]2C1`, the Percent Effect is 5.88%.

`Cn1cc(NC(=O)NCc2ccsc2)ccc1=O`: the Percent Effect came to 72.7%.

Consider `O=C(C1CCC1)N1CC[C@@H]2CN(Cc3cccnc3)S(=O)(=O)[C@@H]2CC1`, for which the Percent Effect was determined as 11.6%. As for `COc1cc(N2CC[C@H]3O[C@@H](C(=O)NC4CCCC4)CC[C@H]32)ncn1`, the Percent Effect was determined as 0%. Regarding `CS(=O)(=O)NC[C@]12COC[C@H]1CN(C(=O)C1CCSCC1)C2`, the Percent Effect worked out at -6.35%. With `O=C(N1CCCC1)N1CC[C@H]2[C@H]1CCN2c1ncccn1`, the Percent Effect came out at 6.8%. Consider `O=C([C@H]1C[C@@H]2CCN(c3cccc(F)c3)C[C@H]2O1)N1CCCC1`, for which the Percent Effect was found to be 0.952%. On to `O=C(NC1CC1)c1ccc2ccc(N3CCN(CC4CC4)CC3)n2c1`, for which the Percent Effect was determined as 45.1%.

On to `O=C1[C@H]2CC[C@H](CN(Cc3nnc(C4CC4)o3)C2)N1Cc1cscn1`, for which the Percent Effect worked out at 8%. Take `COc1cccn(CC(=O)N2CCCC3(CCCCC3)C2)c1=O`: the Percent Effect worked out at 76.2%. For `CN(C)C(=O)[C@H]1C[C@H]2OCC[C@H]2N(Cc2ccc3ccccc3n2)C1`, the Percent Effect stood at 12.8%. Then `O=C(NCc1ccco1)[C@H]1CC[C@@H]2[C@@H](CCN2C2CCC2)O1`, with 8.54%; and `Cc1cc(CN2CC[C@H]3C(=O)N(c4ccccc4)CCO[C@H]3C2)no1`, with 7.1%.

As to `NC(=O)c1ccc(OCC(=O)N2CCCC2c2ccc[nH]2)cc1` (centres undefined), the Percent Effect stood at 9.13%. For the molecule `CCN1CCO[C@@H]2CN(C(=O)NCc3ccccc3)CC[C@@H]2C1`, the Percent Effect is 1.06%.

With `O=C(CSc1nc2nncc-2c(O)n1-c1ccccc1)N1CCOCC1`, the Percent Effect is 7.22%. Then `COc1cccn(CC(=O)N2CCCC3(CCCO3)CC2)c1=O` (centres undefined), with 71.3%; and `Cn1cc(CN2CC[C@H]3OCC[C@@H](C(=O)Nc4cnccn4)[C@@H]3C2)cn1`, with -1.22%.

As for `Cn1cc(NC(=O)CCc2ccsc2)ccc1=O`, the Percent Effect was found to be 18.2%. Take `CCN(CC)CCNC(=O)CCc1c(C)nn(-c2ccc(Cl)cc2)c1C`: the Percent Effect was found to be 2.27%. Then `O=S1(=O)CCN(Cc2cccnc2)[C@H]2CCN(c3ncccn3)CC[C@H]21`, with 6.95%. Then `O=C(CC1CC1)N[C@@H]1CN(C(=O)c2cccs2)C[C@@H]2CCCO[C@@H]21`, with 0%; and `CCOc1ccc(CCC(=O)N2CC[C@H]3C(=O)NCCO[C@H]3C2)cc1`, with 3.45%. Take `CCC1=N[C@@]2(CC[C@@H]3CN(C(=O)NCc4ccccc4)C[C@@H]32)C(=O)N1C`: the Percent Effect worked out at 3.83%. For `COCCN1C[C@H]2CC[C@@H]1CN(C(=O)CCc1c(C)nn(C)c1C)C2` the value was 13.1%.

Regarding `COc1ccccc1C1CC(=O)Nc2nc(N3CCCCC3)sc21` (centres undefined), the Percent Effect was found to be 74.5%. For `COCCNC(=O)[C@@]12CCO[C@@H]1CCN(Cc1scnc1C)C2` the value was 4.3%. With `CN(CC1CC1)c1ccc2ccc(C(=O)NCCc3ccccc3)cn12`, the Percent Effect is 51.4%. Consider `CN1CCN2CCN(Cc3cnc(NCc4ccccc4)nc3)CC2C1` (centres undefined), for which the Percent Effect is 9.88%.

Turning to `Fc1cccc(CN2CCC(c3cc4ncccc4cn3)CC2)c1F`, the Percent Effect came out at 33.9%.

With `COc1cccc(C2CC(=O)Nc3nc(N4CCCCC4)sc32)c1OC` (centres undefined), the Percent Effect worked out at 74.5%. For `CC1CCN(c2ccc(C(=O)N3CCCC3c3nncn3C)cn2)CC1` (centres undefined) the value was 3.87%. For `Cc1ccnc(OC[C@@]23CCO[C@@H]2CCN(c2ncccn2)C3)n1` the value was 9.2%; for `O=C(O)c1cncc(Cc2cccc(F)c2)c1`, 5.64%; for `O=C(O)c1cncc(Cc2ccc(F)cc2)c1`, 62.8%.

For the molecule `Cc1ccc(N2CC3(CCN(c4nccs4)C3)C2)nn1`, the Percent Effect stood at 4.96%.
